# Results as given in PubChem BioAssay.
# Activity calls are given as the source filed them.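 How the source made its calls, unless noted: active means inhibition above 20% together with a positive visual image hit; inconclusive means visual image hit but inhibition not above 20%; inactive means no visual image hit.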
# Experiments:
# [1] = inhibitors of TNFa-induced NFkB p65 translocation, primary screen, imaging, HUVEC, MLSMR starter and 10KST1 sets (AID 438); conditions: HUVEC TNFa-induced p65 nuclear translocation; cell count: measured here: nuclei count (cytotoxicity indicator), at 2.08 µM; inhibition: at 2 µM, stronger effect = higher value, 0% TNFa-plus-vehicle, 100% no-TNFa wells;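 further: compound added about 3h40 before a 20 min TNFalpha stimulation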;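 on inhibition: signal is the nuclear over cytoplasmic p65 intensity ratio per well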
# [2] = reduction of polyQ htt aggregates in cells – imaging, exon1htt(103Q)mCFP cells, high-content imaging, primary screen (AID 483;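 active means visual image review flags a hit and inhibition of aggregation exceeds 20%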;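 further: compound exposure lasted 3 days before fixation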;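 on nuclei count: percent of the per-plate median nuclei count of sample wells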); conditions: exon1htt(103Q)mCFP cell line, aggregate imaging, at 2 µM; inhibition of aggregation: stronger effect = higher value; nuclei count: measured here: cell count, toxicity
# [3] = endothelial E-selectin expression blockers – imaging, HUVEC, immunofluorescence, MLSMR starter and 10KST1 sets, primary screen (AID 487;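 active means visually confirmed hit in the image check and inhibition above 20%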;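 on inhibition: signal is fraction of cell area covered by stained E-selectin grains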;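 on nuclei count: 100% = median nuclei count of all wells on the same plate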); conditions: HUVEC TNFalpha-induced E-selectin immunofluorescence imaging, at 2 µM; inhibition: stronger effect = higher value; nuclei count: measured here: cell number, toxicity
# [4] = target: Voltage-gated potassium channel subunit beta-2 (Rattus norvegicus) (UniProt P62483); assay: inhibitors of rat Kvbeta2 reductase activity – biochemical, NADPH fluorescence, primary screen (AID 622;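 active means fluorescence slope higher than the sample average by over 3 SD, cut at about -0.22 in these data, passing the limit was not always enough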;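 further: slope of raw intensity against log time taken from 70 to 1610 s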); conditions: recombinant KvBeta, 4-cyanobenzaldehyde reduction, at 10 µM, stronger effect = higher value
# Sequence of Voltage-gated potassium channel subunit beta-2 (Rattus norvegicus) (P62483 whole entry, looked up): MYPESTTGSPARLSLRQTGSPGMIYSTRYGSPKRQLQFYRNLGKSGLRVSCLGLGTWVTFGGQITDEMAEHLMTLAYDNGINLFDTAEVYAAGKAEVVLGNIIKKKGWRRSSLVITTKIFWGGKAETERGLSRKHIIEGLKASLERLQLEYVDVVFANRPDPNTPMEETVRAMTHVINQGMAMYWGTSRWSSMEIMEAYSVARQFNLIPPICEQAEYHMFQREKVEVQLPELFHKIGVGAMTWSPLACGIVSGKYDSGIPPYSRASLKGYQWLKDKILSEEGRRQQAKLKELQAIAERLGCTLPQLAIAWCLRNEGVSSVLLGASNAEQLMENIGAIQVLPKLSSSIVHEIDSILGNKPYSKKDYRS
# [5] = target: Voltage-gated potassium channel subunit beta-2 (Rattus norvegicus) (UniProt P62483); assay: enhancers of rat Kvbeta2 NADPH turnover – biochemical, NADPH fluorescence, primary screen (AID 623;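 active means NADPH fluorescence slope more negative than the mean of all samples by about 3 SD, 99.7% confidence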;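 further: fluorescence intensity change per second fitted from 20 to 320 s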); conditions: Recombinant KvBeta, NADPH fluorescence decrease slope, 10 min; at 10 µM; stronger effect = lower value
# [6] = target: Alpha-2C adrenergic receptor (Homo sapiens) (UniProt P18825); assay: compounds altering alpha2C-coupled GIRK flux – cell-based, HEK293 alpha2C/GIRK1/2, thallium flux, primary screen (AID 624;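 active means fluorescence slope after compound addition differing from the mean of all screened samples at 99.7% confidence, in either direction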;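 further: slope of fluorescence ratio to pre-addition baseline per second over 15 to 24 s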); conditions: thallium flux BTC fluorescence, at 10 µM, actives lie on both sides
# Sequence of Alpha-2C adrenergic receptor (Homo sapiens) (P18825 whole entry, looked up): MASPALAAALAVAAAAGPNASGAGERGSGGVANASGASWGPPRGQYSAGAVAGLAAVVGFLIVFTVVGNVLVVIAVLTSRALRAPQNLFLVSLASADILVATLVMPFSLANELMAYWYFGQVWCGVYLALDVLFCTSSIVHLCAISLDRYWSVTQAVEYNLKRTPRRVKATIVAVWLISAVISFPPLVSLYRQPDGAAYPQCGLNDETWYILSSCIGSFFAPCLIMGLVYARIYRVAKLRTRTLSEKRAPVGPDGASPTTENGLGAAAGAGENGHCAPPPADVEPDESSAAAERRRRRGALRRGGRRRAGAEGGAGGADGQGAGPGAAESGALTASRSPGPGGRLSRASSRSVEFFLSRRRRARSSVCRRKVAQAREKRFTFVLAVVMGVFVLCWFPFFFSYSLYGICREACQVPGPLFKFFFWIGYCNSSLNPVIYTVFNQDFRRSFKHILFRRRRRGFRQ
# [7] = blockers of RIG-like receptor reporter activation – cell-based, Sendai virus stimulus, luciferase, 10K MLSCN set, TLR/RLR signaling modifier project, primary screen (AID 602276;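 active means inhibition at or above 50% at 10 µM; inactive means inhibition below 50%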;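 further: firefly luciferase from ISG56 promoter only with Renilla not read in this screen; 0% = Sendai virus plus DMSO and 100% = medium plus DMSO without virus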); conditions: HEK293 RL24 IRF3 luciferase reporter, at 10 µM, stronger effect = higher value
# [8] = TLR3 IRF3 reporter activation blockers – cell-based, poly I:C stimulus, luciferase, 10K MLSCN set, primary screen (AID 602277;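 active means inhibition of the reporter signal at or above 50%; inactive means inhibition below 50%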); conditions: HEK293-TLR3 RL24 IRF3 luciferase reporter, at 10 µM, stronger effect = higher value
SMILES,cell count [1],inhibition [1],inhibition of aggregation [2],nuclei count [2] [%],inhibition [3],nuclei count [3] [%],fluorescence slope [4],NADPH fluorescence slope [5],slope [6],inhibition [7],inhibition [8]
Cc1ccc(CCNC(=O)C2CCN(S(=O)(=O)c3ccc4c(c3)CCC(=O)N4)CC2)cc1,742,2.2% (inactive),-19.2% (inactive),114,27% (inactive),102,-0.56 (inactive),1.8e-05 (inactive),0.00653 (inactive),-8.22% (inactive),-0.993% (inactive)
Cn1c(=O)c2c(-c3ccccc3)n(CCCN3CCOCC3)cc2n(C)c1=O,953,7.9% (inactive),-17.3% (inactive),108,-6.9% (inactive),102,-0.574 (inactive),-2.7e-08 (inactive),0.00936 (inactive),-9.43% (inactive),-18.1% (inactive)
c1ccc(Oc2ccc(-n3cnnn3)cc2)cc1,254,1.5% (inactive),-1.2% (inactive),66,-14% (inactive),106,-0.391 (inactive),9.8e-07 (inactive),0.00429 (inactive),-11.3% (inactive),0.336% (inactive)
CC1=C(C(=O)Nc2ccccc2)C(c2cccs2)C(C#N)=C(SCC#N)N1 (centres undefined),713,-16.4% (inactive),27.1% (inactive),77.7,34.7% (inactive),99.1,-0.525 (inactive),-6.3e-05 (inactive),0.00547 (inactive),-25.9% (inactive),-5.98% (inactive)
Cc1cc2cc(CCNC(=O)CC(C)C)c(=O)[nH]c2cc1C,633,-5.8% (inactive),15.1% (inactive),83.5,-40% (inactive),107,-0.595 (inactive),-2.7e-05 (inactive),0.00623 (inactive),-11.5% (inactive),-9.56% (inactive)
O=C(O)C1CC=CCC1C(=O)NCc1ccccc1 (centres undefined),625,6% (inactive),-11% (inactive),107,-28.4% (inactive),107,-0.41 (inactive),3.8e-06 (inactive),0.00502 (inactive),10% (inactive),11.4% (inactive)
O=C(O)CC1NC(=O)N(c2ccccc2)C1=O (centres undefined),540,-4.6% (inactive),5.1% (inactive),95.5,-106% (inactive),114,-0.599 (inactive),1.8e-06 (inactive),0.00411 (inactive),16.4% (inactive),21.9% (inactive)
O=S(=O)(c1ccc2c(c1)OCCO2)N1CCN(Cc2ccc3c(c2)OCO3)CC1,632,1.9% (inactive),0.7% (inactive),100,-24.5% (inactive),113,-0.345 (inactive),-5.1e-05 (inactive),0.00449 (inactive),9.49% (inactive),25.6% (inactive)
Cc1nn(C)c(C)c1CNC(=O)c1cc2n(n1)C(C(F)(F)F)CC(c1cccs1)N2 (centres undefined),565,1.9% (inactive),-16.5% (inactive),95.1,-65% (inactive),115,-0.583 (inactive),-6.9e-05 (inactive),0.00578 (inactive),-2.09% (inactive),-24.4% (inactive)
O=C(Cn1c(=O)sc2ccccc21)NCCOc1ccccc1F,780,-12% (inactive),-3.1% (inactive),104,36.2% (inactive),108,-0.514 (inactive),-9e-06 (inactive),0.00676 (inactive),0.0246% (inactive),6.19% (inactive)
CC(C)Cc1nc(S(=O)(=O)c2ccc(Cl)cc2)c(N2CCOCC2)o1,570,-12.7% (inactive),-12.7% (inactive),119,-14.6% (inactive),105,-0.612 (inactive),-4.1e-05 (inactive),0.00543 (inactive),13.7% (inactive),12.7% (inactive)
COc1cc(CN(C)CC(=O)c2[nH]c(C)c(C(C)=O)c2C)ccc1OC(F)F,443,1.6% (inactive),-11% (inactive),95.9,-86.8% (inactive),129,-0.616 (inactive),-2.3e-05 (inactive),0.00408 (inactive),-17.1% (inactive),-82.6% (inactive)
CCOC(=O)c1c(-c2ccc(C)o2)csc1NC(=O)COC(=O)c1cccs1,478,-7.8% (inactive),10% (inactive),66.4,-41.5% (inactive),113,-0.403 (inactive),-5.7e-05 (inactive),0.00798 (inactive),7.28% (inactive),15.5% (inactive)
Cc1ccc2cc(C#N)c(NCCCNC(=O)C3CCCO3)nc2c1 (centres undefined),271,-2.8% (inactive),-8.8% (inactive),82.7,-25.3% (inactive),116,-0.476 (inactive),-9.9e-05 (inactive),0.00509 (inactive),9.51% (inactive),10.8% (inactive)
